Experimental data published in PubChem BioAssay (Tox21).
Records with an inconclusive call do not appear. Active and inactive are the calls of the source. Unless noted, calls come from the whole dose curve; as a rule, active = well fitted curve in the direction sought with a large enough effect in the repeat runs; inconclusive = weak or mixed curves; inactive = no such curve, though single readings can be large; an effect the other way counts as inactive or inconclusive.

Assays:
[1] = A CellTox Green Cytotoxicity Assay to monitor cytotoxicity in HEK293 cells - 32 hour (AID 1224881); note: nearly all actives have a fitted effect of over 40% in size
How it was run: (§1)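 Nonlytic real-time cytotoxicity: HEK293 + CellTox Green reagent plated, 5 h preincubation, pintool compound addition (23 nL in DMSO), 37 C for 40 h, fluorescence measured at successive time points.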

[2] = A CellTox Green Cytotoxicity Assay to monitor cytotoxicity in HepG2 cells - 0 hour (AID 1224882); note: nearly all actives have a fitted effect of over 35% in size
How it was run: (§2)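 Read-out is fluorescence of a cyanine dye excluded from live cells that stains DNA of dead HepG2 cells, with signal proportional to cytotoxicity. Plates were read at 0, 8, 16, 24, 32 and 40 h after compound addition.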

[3] = A CellTox Green Cytotoxicity Assay to monitor cytotoxicity in HepG2 cells - 32 hour (AID 1224883); note: nearly all actives have a fitted effect of over 50% in size
How it was run: as §2

[4] = A CellTox Green Cytotoxicity Assay to monitor cytotoxicity in HEK293 cells - 8 hour (AID 1224884); note: nearly all actives have a fitted effect of over 35% in size
How it was run: as §1

[5] = qHTS RealTime-Glo MT Cell Viability Assay in HEK293 cells - 24 hour (AID 1224886); note: top concentration of the series differs between compounds; nearly all actives have a fitted effect of over 50% in size
How it was run: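 Viability tracked continuously by luminescence as live cells reduce a prosubstrate for NanoLuc; HEK293 cells preincubated 5 h, compound-treated at 37 C, and read at 0, 8, 16, 24, 32 and 40 h.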

[6] = qHTS RealTime-Glo MT Cell Viability Assay in HEK293 cells - 8 hour (AID 1224887); note: top concentration of the series differs between compounds; nearly all actives have a fitted effect of over 50% in size
How it was run: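 Cells were seeded together with NanoLuc luciferase and a prosubstrate that viable cells reduce to a luciferase substrate. After a 5 h incubation at 37 C/5% CO2, compounds were added and luminescence was measured repeatedly during 40 h of treatment.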

[7] = A CellTox Green Cytotoxicity Assay to monitor cytotoxicity in HEK293 cells - 16 hour (AID 1224888); note: nearly all actives have a fitted effect of over 35% in size
How it was run: as §1

[8] = qHTS RealTime-Glo MT Cell Viability Assay in HepG2 cells - 0 hour (AID 1224889); note: nearly all actives have a fitted effect of over 50% in size
How it was run: (§3)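 Viability was tracked continuously by NanoLuc luminescence from prosubstrate reduced by living HepG2 cells, at successive time points over 40 h of compound exposure. Cells with reagent were preincubated 5 h at 37 °C before compound addition.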

[9] = A CellTox Green Cytotoxicity Assay to monitor cytotoxicity in HepG2 cells - 8 hour (AID 1224890); note: nearly all actives have a fitted effect of over 45% in size
How it was run: as §2

[10] = qHTS assay to identify small molecule antagonists of the estrogen receptor alpha (ER-alpha) signaling pathway using the BG1 cell line in the presence of 0.1 nM 17-beta-estradiol - cell viability counter screen (AID 1259241); note: nearly all actives have a fitted effect of over 40% in size
How it was run: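 Live-cell protease activity (CellTiter-Fluor fluorescence, 30 min) was read in the same wells after VM7Luc4E2 cells had been exposed to compounds with 0.1 nM 17beta-estradiol for 22 hr at 37C.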

[11] = qHTS assay to identify small molecule antagonists of the androgen receptor (AR) signaling pathway using the MDA cell line in the presence of 0.5 nM R1881 - cell viability counter screen (AID 1259242); note: nearly all actives have a fitted effect of over 45% in size
How it was run: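 Counter screen for cytotoxicity run in the same wells as the AR antagonist reporter screen: MDA-kb2 cells were treated 16 hr with test compounds and 0.5 nM R1881, then live-cell protease activity was measured by fluorescence.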

[12] = target: Estrogen receptor (Homo sapiens) (UniProt P03372); test: qHTS assay to identify small molecule antagonists of the estrogen receptor alpha (ER-alpha) signaling pathway using the BG1 cell line in the presence of 0.1 nM 17-beta-estradiol (AID 1259244); note: nearly all actives have a fitted effect of over 50% in size
Estrogen receptor (Homo sapiens), sequence (P03372 whole entry, looked up): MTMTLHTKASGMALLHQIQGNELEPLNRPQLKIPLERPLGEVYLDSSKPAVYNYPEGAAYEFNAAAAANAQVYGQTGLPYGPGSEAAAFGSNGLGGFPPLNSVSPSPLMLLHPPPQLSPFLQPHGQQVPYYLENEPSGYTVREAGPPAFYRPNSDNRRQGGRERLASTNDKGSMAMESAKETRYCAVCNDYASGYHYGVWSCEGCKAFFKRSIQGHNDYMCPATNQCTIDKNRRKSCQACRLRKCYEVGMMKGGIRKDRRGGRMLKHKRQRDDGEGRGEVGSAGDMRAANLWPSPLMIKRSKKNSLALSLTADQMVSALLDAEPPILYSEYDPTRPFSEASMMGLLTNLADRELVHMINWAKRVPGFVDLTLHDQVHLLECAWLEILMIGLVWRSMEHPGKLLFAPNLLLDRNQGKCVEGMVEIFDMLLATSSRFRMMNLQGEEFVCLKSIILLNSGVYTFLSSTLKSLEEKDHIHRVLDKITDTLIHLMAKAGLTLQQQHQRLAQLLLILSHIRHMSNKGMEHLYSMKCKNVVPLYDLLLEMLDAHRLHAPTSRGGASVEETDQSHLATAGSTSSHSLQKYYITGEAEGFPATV
How it was run: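 Cells: VM7Luc4E2, endogenous ER-alpha, 4x ERE-luc stable. Pre-culture 5 d, phenol red-free, charcoal-stripped FBS. Plated 24 h, compound + E2 0.1 nM final, 22 h 37C/5% CO2. Readout ONE-Glo luminescence.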

[13] = qHTS assay to identify small molecule HDAC inhibitors (AID 1259364); note: top concentration of the series differs between compounds; nearly all actives have a fitted effect of over 45% in size
How it was run: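 Luminescence from a cell-permeant luminogenic class I/II HDAC substrate reports endogenous deacetylase activity in intact HCT-116 cells treated with compounds for 2 h.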

[14] = qHTS assay to identify small molecule HDAC inhibitors - cell viability counter screen (AID 1259365)
How it was run: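 HCT-116 (wild type), 1,500 cells/well, overnight 37C/5% CO2; compound in DMSO 2hr; CellTiter-Glo 30min RT; luminescence read.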

[15] = qHTS assay to identify small molecule agonists of the sonic hedgehog signaling (Shh) pathway - cell viability counter screen (AID 1259366); note: nearly all actives have a fitted effect of over 50% in size
How it was run: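 CellTiter-Fluor fluorescence read-out, 1 hr at 37C, added after 23hr compound exposure. Cells: 3T3 Gli1-Luc, an NIH/3T3 clone with stably integrated Gli1-Luc reporter, plated 4hr before compound.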

[16] = qHTS assay to identify small molecule antagonists of the sonic hedgehog signaling (Shh) pathway - cell viability counter screen (AID 1259367); note: nearly all actives have a fitted effect of over 55% in size
How it was run: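 Using CellTiter-Fluor, viability of Gli1-Luc reporter 3T3 cells is read by fluorescence in the wells used for the Shh luciferase assay. Treatment lasts 23 hr with conditioned medium, then reagent 1 hr at 37C.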

[17] = qHTS assay to identify small molecule agonists of the sonic hedgehog signaling (Shh) pathway (AID 1259368; calls by dose curve;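 note: NIH/3T3-derived 3T3Gli1-Luc cells carrying a stable Gli1-driven firefly luciferase reporter; series mostly up to about 92 µM; nearly all actives have a fitted effect of over 15% in size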)
How it was run: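 3T3Gli1-Luc (NIH/3T3 clone, stable Gli1-Luc); 4 hr pre-incubation, then cpd in DMSO 24 hr, 37 C/5% CO2; luciferase reagent 30 min RT; luminescence.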

[18] = qHTS RealTime-Glo MT Cell Viability Assay in HepG2 cells - 16 hour (AID 1224885); note: nearly all actives have a fitted effect of over 50% in size
How it was run: as §3

[19] = target: Androgen receptor (Homo sapiens) (UniProt P10275); test: qHTS assay to identify small molecule antagonists of the androgen receptor (AR) signaling pathway using the MDA cell line in the presence of 0.5 nM R1881 (AID 1259243); note: nearly all actives have a fitted effect of over 50% in size
Androgen receptor (Homo sapiens), sequence (P10275 whole entry, looked up): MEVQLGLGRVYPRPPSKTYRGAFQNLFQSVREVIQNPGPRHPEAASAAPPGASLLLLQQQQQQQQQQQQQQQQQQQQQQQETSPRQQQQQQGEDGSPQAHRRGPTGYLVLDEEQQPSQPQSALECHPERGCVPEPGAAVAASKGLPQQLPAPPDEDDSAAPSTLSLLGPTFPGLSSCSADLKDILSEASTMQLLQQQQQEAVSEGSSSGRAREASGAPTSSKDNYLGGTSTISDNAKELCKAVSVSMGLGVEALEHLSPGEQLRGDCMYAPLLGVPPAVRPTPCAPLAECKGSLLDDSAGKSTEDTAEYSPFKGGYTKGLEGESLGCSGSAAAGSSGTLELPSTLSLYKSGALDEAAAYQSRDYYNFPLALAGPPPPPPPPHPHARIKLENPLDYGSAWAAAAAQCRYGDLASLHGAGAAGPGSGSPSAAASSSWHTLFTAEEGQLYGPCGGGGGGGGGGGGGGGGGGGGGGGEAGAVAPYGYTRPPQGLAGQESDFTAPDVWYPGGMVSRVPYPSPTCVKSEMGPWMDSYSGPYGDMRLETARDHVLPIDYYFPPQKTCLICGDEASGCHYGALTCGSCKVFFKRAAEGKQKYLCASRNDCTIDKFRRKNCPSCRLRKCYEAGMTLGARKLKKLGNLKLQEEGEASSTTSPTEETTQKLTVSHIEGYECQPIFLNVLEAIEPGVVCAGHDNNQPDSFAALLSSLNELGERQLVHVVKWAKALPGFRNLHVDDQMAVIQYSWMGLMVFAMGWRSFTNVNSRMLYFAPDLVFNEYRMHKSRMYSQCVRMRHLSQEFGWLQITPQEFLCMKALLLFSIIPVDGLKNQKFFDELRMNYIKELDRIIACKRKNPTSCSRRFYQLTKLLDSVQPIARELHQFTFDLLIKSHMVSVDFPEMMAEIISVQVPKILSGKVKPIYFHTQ
How it was run: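 Luciferase luminescence is the read-out: compounds are tested for suppressing 0.5 nM R1881-driven MMTV reporter activity in MDA-kb2 cells after 16 hr at 37C.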

Measured: Potency

CN(CCO)CCO
not listed: [18] | [19]
inactive: all other assays above

CC1N=C(N)OC1c1ccccc1 (centres undefined)
not listed: [4] | [19]
inactive: all other assays above

CCOC(=O)N(C)N=O
not listed: [12] | [18] | [19]
inactive: all other assays above

COC(=O)c1ccc(CBr)cc1
not listed: [4] | [13] | [17]
inactive: all other assays above

COc1ccc(C=O)cc1O
not listed: [4] | [13]
inactive: all other assays above

Cl/C=C/CCl
not listed: [12] | [17] | [18] | [19]
inactive: all other assays above

CC#Cc1cc(C)nc(Nc2ccccc2)n1
not listed: [5] | [6] | [13] | [17] | [18] | [19]
inactive: all other assays above

ClCCCCCCCl
not listed: [4] | [12] | [19]
inactive: all other assays above

C[N+]1(C)CCCCC1
not listed: [6] | [12] | [18]
inactive: all other assays above

BrCc1ccc(Br)cc1
not listed: [4] | [17]
inactive: all other assays above

CCNP(=S)(OC)O/C(C)=C/C(=O)OC(C)C (centres undefined)
not listed: [13] | [18] | [19]
inactive: all other assays above

O=C(O)C(Br)(Br)Br
not listed: [4] | [19]
inactive: all other assays above

C#CCOC(=O)/C=C(C)/C=C/CC(C)CCCC(C)C (centres undefined)
not listed: [4] | [19]
inactive: all other assays above

CCCCCCCC(=O)Cl
not listed: [4] | [17] | [19]
inactive: all other assays above

C=C1CC[C@@]2(O)[C@H]3Cc4ccc(O)c5c4[C@@]2(CCN3CC2CC2)[C@H]1O5
not listed: [7] | [12] | [17] | [18] | [19]
inactive: all other assays above

C[C@H](N)C(=O)c1ccccc1
not listed: [4]
inactive: all other assays above

Oc1ccc(Cc2ccc(O)cc2)cc1
not listed: [5] | [18] | [19]
inactive: all other assays above
